Calls of active or inactive are those of the source. The calls were made as follows: active = hit-call score of the fitted dose curve at least 0.9, where 1 is the maximum; inactive = score below 0.9.
Read-out: Bcl-2 (BID) gene, BID (gene 637)
Experiment: LTEA_HepaRG_BID: Life Technologies and Expression Analysis (LTEA) Assay for Bcl-2 (BID) gene using HepaRG (AID 2283476)
Details: mRNA level, 48 h; actives raise or lower the signal
Description: LTEA_HepaRG is a cell based, multiplexed-readout assay that uses HepaRG, a human liver cell line, with measurements taken at 48 hours after chemical dosing on a 96-well plate.LTEA_HepaRG_BID is one of 102 assay component(s) measured in the LTEA HepaRG cell culture assay. It is a marker of Cell proliferation, survival, death.Data from the assay component LTEA_HepaRG_BID was analyzed into 1 endpoint. This assay endpoint, LTEA_HepaRG_BID, was analyzed with bidirectional fitting relative to DMSO as the negative control and baseline of activity. Using a type of inducible reporter, measures of mRNA induction for gain or loss-of-signal activity can be used to understand regulation of transcription factor activity. To generalize the intended target to other relatable targets, this assay endpoint is annotated to the cell cycle intended target family, where the subfamily is Cell proliferation, survival, death.
A total of 1060 chemcials from the ToxCast library were tested in eight-point concentration-response experiments. Cell culture and cytotoxicity assays were conducted at Thermo Fisher Scientific's Custom Services facility (Madison, WI). A single lot of human HepaRG cells (Thermo Fisher Scientific, Frederick, MD) was used for the cell culture experiments. 96-well format collagen type I coated plates of human HepaRG cells were prepared using established methods. Briefly, cryopreserved HepaRG cells were thawed, plated at a density of approximately 100,000 cells/well in HepaRG Thaw, Plate, and General Purpose media (HPRG770, Thermo Fisher Scientific), and incubated for 48 hours. 0.5% DMSO was selected as vehicle control to balance the requisite need of DMSO in HepaRG cultures to maintain differentiation (for example, baseline metabolism, proportions of hepatocytes vs. cholangiocytes), while enabling further hepatic receptor pathway activation (for example, PXR and CAR) in response to chemical exposure. 48 hours after plating, the culture medium was replaced with HepaRG Serum-Free Incudtion Media. Cells were exposed to each test chemical in duplicate and maintained in CO2 incubators for another 48 hours. Chemical plates were thawed to room temperature and 200x concentrations of treatment groups were prepared. 8-point conentration-reponse curves were made with the highest exposure at 100 uM, followed by half-log dilutions, all in 0.5% DMSO. Each test plate contained variouse controls, induction positive controls (1mM phenobarbital), cytotoxicity positive controls ([…] aflatoxin B1), vehicle controls (0.5% DMSO), and total lysis controls (0.5% DMSO). Cell morphology images were taken using an Essen IncuCyte FLR automated microscope, with six 96-well plates imaged in about 24 minutes. Images were captured and exported and JPEG files. Spent culture media was transfered to black-well plates for the LDH assay, and remaining media was sorted at -80 C for later use. Cells were treated with RLT buffer and frozen until shipped for gene expression analysis. Total RNA was isolated from the cell suspension in 75 uL of Buffer RLT (Qiagen, Germantown, MD 20874) by Quintiles/Expression Analysis (Durham, NC) using a custom isolation procedure. Total RNA from each plate well was transferred to a preamplification plate. Fluidigm's 96.96 Dynamic ArrayTM (Fluidigm, Amsterdam, the Netherlands) technology was used for gene expression analyses by quantitative reverse transcription polymerase chain reaction (qRT-PCR, performed by Quintiles/Expression Analysis, Durham, NC)89. Standard TaqManTM Assays (Applied Biosystems/ThermoFisher Scientific, Foster City, CA) were used to assess the expression of 93 genes selected based on their selectivity and sensitivity to important hepatic receptors known to be modulated by environmental chemicals; importance in human hepatocyte functionality; and hepatotoxicity. […]

Row | Structure (SMILES) | AC50 | outcome
1 | O=NN(c1ccccc1)c1ccccc1 | 78.2 µM (active) | –
2 | C1CC2OC2CC1C1CO1 (stereo not given) | – | inactive
3 | Clc1ccc(C(Cl)(Cl)Cl)cc1 | – | inactive
4 | ClC1=C(Cl)[C@]2(Cl)[C@@H]3[C@@H]4C[C@@H]([C@H]5O[C@@H]45)[C@@H]3[C@@]1(Cl)C2(Cl)Cl | – | inactive
5 | Oc1ccc(C(c2ccc(O)cc2)(C(F)(F)F)C(F)(F)F)cc1 | – | inactive
6 | NS(=O)(=O)C(F)(F)C(F)(F)C(F)(F)C(F)(F)C(F)(F)C(F)(F)C(F)(F)C(F)(F)F | – | inactive
7 | COc1ccc(O)c(C(C)(C)C)c1 | – | inactive
8 | CCCCCCCCCC[N+](C)(C)CCCCCCCCCC | – | inactive
9 | Cc1cc(-c2ccc(N)c(C)c2)ccc1N | – | inactive
10 | CCCCCCCCCc1ccc(O)cc1 | – | inactive
11 | CO/C=C(/C(=O)OC)c1ccccc1COc1cccc(C(F)(F)F)n1 | – | inactive
12 | C=CC(N)=O | – | inactive
13 | O=C(O)C(F)(F)C(F)(F)C(F)(F)C(F)(F)C(F)(F)C(F)(F)C(F)(F)C(F)(F)C(F)(F)F | 90.6 µM (active) | –
14 | N#Cc1ccc(N(CC(N)=O)CC(F)(F)F)cc1C(F)(F)F | – | inactive
15 | CC1=C2C[C@H]3[C@@H](CC=C4C[C@@H](O)CC[C@@]43C)[C@@H]2CC[C@]12O[C@@H]1C[C@H](C)CN[C@H]1[C@H]2C | – | inactive
16 | CCCN(CCC)N=O | – | inactive
17 | O=C(O)C(F)(F)C(F)(F)C(F)(F)C(F)(F)C(F)(F)F | – | inactive
18 | c1ccc(-c2ccccc2)cc1 | – | inactive
19 | O=S(=O)(O)C(F)(F)C(F)(F)C(F)(F)C(F)(F)F | – | inactive
20 | CC(C)(c1ccccc1)c1ccc(O)cc1 | – | inactive

Row | Structure (SMILES) | AC50 | outcome
21 | Clc1ccc(C(c2ccccc2Cl)C(Cl)(Cl)Cl)cc1 (stereo not given) | – | inactive
22 | Cc1ccccc1CO[C@@H]1C[C@@]2(C(C)C)CC[C@]1(C)O2 | – | inactive
23 | CCOC(=O)C(O)(c1ccc(Cl)cc1)c1ccc(Cl)cc1 | – | inactive
24 | Cc1cc(O)ccc1Cl | – | inactive
25 | ClC1=C(Cl)[C@]2(Cl)[C@@H]3[C@@H](Cl)[C@H]4O[C@H]4[C@@H]3C1(Cl)C2(Cl)Cl | – | inactive
26 | C=CC(=O)NCNC(=O)C=C | – | inactive
27 | Cc1cc2c3c(c1)C(c1ccccc1)=N[C@@H](NC(=O)c1ccncc1)C(=O)N3CC2 | – | inactive
28 | COS(=O)(=O)OC | – | inactive
29 | C[C@]12CCC(=O)C=C1CC[C@@H]1[C@@H]2CC[C@@]2(C)[C@H]1CC[C@]2(C)O | 45.8 µM (active) | –
30 | Cc1cccc(C)c1N | – | inactive
31 | Cc1cccc([N+](=O)[O-])c1 | – | inactive
32 | Cc1ccccc1O | – | inactive
33 | CC(c1ccc(O)cc1)(c1ccc(O)cc1)c1ccc(O)cc1 | 3.86 µM (active) | –
34 | CCC(C)c1cc([N+](=O)[O-])cc([N+](=O)[O-])c1O (stereo not given) | 2.42 µM (active) | –
35 | Cc1ccccc1[N+](=O)[O-] | – | inactive
36 | ClC1=C(Cl)[C@]2(Cl)[C@@H]3[C@H]4C[C@H]([C@@H]5O[C@H]45)[C@@H]3[C@@]1(Cl)C2(Cl)Cl | – | inactive
37 | O=C(O)C(F)(F)C(F)(F)C(F)(F)C(F)(F)C(F)(F)C(F)(F)C(F)(F)C(F)(F)F | – | inactive
38 | O=C(N[C@H]1CN2CCC1CC2)c1cc2ccoc2cn1 | – | inactive
39 | Cc1ccc(O)c(C)c1 | – | inactive
40 | CCC(C)(CC)c1cc(NC(=O)c2c(OC)cccc2OC)on1 | – | inactive

Source: PubChem BioAssay (EPA / NIEHS)
